A selection: hits, their analogues and other compounds. The true share with any hit is near 2.8%.
IP6K1 inh – Primary qHTS assay for small molecule inhibitors of Inositol hexaphosphate kinase 1 (IP6K1); 0.81% of 140,000 active; Inositol hexakisphosphate kinase 1 (Homo sapiens), Q92551; AID 1645851, 2021; activity change, % (series mostly up to about 58 µM); IP6K1 kinase, ADP-Glo luminescence, 2 h; stronger effect = lower value; in the data active means activity change below about -25%; further: on the % scale 0 is the no-effect control and ±100 the full control effect
Target sequence (Q92551 whole entry, looked up): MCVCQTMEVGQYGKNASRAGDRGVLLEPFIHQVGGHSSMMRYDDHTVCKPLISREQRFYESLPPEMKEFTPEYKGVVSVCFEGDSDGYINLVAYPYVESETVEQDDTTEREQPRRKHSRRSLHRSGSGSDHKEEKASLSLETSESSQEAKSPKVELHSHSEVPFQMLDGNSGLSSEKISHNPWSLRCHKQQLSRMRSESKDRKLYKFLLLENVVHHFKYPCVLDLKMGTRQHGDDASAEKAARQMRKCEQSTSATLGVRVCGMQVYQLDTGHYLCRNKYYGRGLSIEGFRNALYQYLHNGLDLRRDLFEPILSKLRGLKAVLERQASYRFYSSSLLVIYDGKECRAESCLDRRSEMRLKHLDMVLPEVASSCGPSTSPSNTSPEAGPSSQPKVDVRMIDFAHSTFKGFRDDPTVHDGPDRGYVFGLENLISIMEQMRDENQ
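ADP-Glo luminescence measures ADP made by human IP6K1 during a 2 h RT reaction with ATP/IP6 (mix at 1.3 mM/130 uM); top library doses 57.5 and 19.1 uM final.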
KDM5B inh – Primary screen for KDM5B Histone Demethylases FDH-coupled qHTS | Potency, µM (doses to about 57.7 µM), most hits filed as inhibitors | AID 1347165, 2019 | 2.6% of 220,000 active | KDM5B demethylase, FDH-coupled NADH fluorescence (FDH is formaldehyde dehydrogenase); further: potency means the concentration at half of the fitted maximal effect; 0% is about no effect; nearly all actives have a fitted effect of over 70% in size
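KDM5BΔAP (200 nM final) in 50 mM HEPES pH 7.5, 0.01% Tween-20 was preincubated 10 min at RT with compound over a concentration range. Substrate mix (H3K4me3 12.5 µM, α-KG 25 µM, Fe²⁺, ascorbate, NAD⁺, FDH) was added, and NADH fluorescence change over 30 min gave dose-response curves.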
SNCA expr inhib – Primary qHTS assay for inhibitors of alpha-synuclein gene (SNCA) expression. HEK-293 SNCA-luciferase knock-in, luminescence, 24 h. Potency, µM (doses to about 57.2 µM), for inactives: at the highest dose activity change, negative = inhibition, most hits filed as inhibitors. 0.17% of 140,000 active;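 further: potency means the concentration at half of the fitted maximal effect; plate controls were DMSO cells for no effect and cell-free wells for full effect; nearly all actives have a fitted effect of over 45% in size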
HEK293 viab – GF-AFC viability counterscreen for inhibitors of alpha-synuclein gene (SNCA) expression; Potency, µM (doses to about 57.1 µM), inactives show at the top dose activity change, negative = cytotoxicity, hits mostly cytotoxic; 0.12% of 150,000 active; AID 1671193, 2021; HEK-293-SNCA-luc viability, GF-AFC fluorescence, 24 h;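 further: potency means the concentration at half of the fitted maximal effect; 0% = DMSO-treated cells and -100% = medium-only wells without cells; nearly all actives have a fitted effect of over 30% in size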
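HEK-293-SNCA-luc cells (1500/well) plated 24 h, then exposed 24 h to a dilution series; GF-AFC added 30 min at 37C, fluorescence 405/540 nm; normalised to medium-only and DMSO wells, Hill fit.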
IP6K1 inh cnf – Confirmatory qHTS assay for small molecule inhibitors of Inositol hexaphosphate kinase 1 (IP6K1) | AID 1645852, 2021 | Potency, µM (top dose mostly 49 µM), for inactives: at the top dose activity change, negative = inhibition, usual class: inhibitors | 13% of 1,200 active | shares compounds with IP6K1 inh | recombinant IP6K1 kinase, ADP-Glo luminescence, 2 h; further: potency means the concentration at half of the fitted maximal effect; on the % scale 0 is the no-effect control and ±100 the full control effect; nearly all actives have a fitted effect of over 65% in size
The depositor's hits bear a star; i = inactive; ? = inconclusive; . = not tested or not shown; [ ] = another dose, or the depositor's remark. Unless noted, the call rests on the fitted dose curve; in most records, active means well fitted curve in the direction sought with a large enough effect; inconclusive means small, poorly fitted or top-dose-only effect, or another doubt; inactive means no such curve, though single readings can be large; an effect the other way counts as inactive or inconclusive.

SMILES	IP6K1 inh	KDM5B inh	SNCA expr inhib	HEK293 viab	IP6K1 inh cnf
c1cc(NCCc2c[nH]c3ccccc23)cc(Nc2ccncc2)c1	-34*	.	.	?	-5%
O=C(O)CC1(O)C(=O)Nc2ccccc21 (centres undefined)	-31*	.	.	4%[87.6 µM]	?
COCCCNc1nc(NCc2ccccc2OC)c2cnn(C)c2n1	-30*	?	-16%	10%	-14%
COc1ccc(-c2nc(-c3c(C)noc3C)cc3[nH]c(C)cc23)cn1	-31*	35µM*	48%[87.6 µM]	-16%[87.6 µM]	?
NC(=O)Cc1c[nH]c2ncc(-c3ccc(F)c(Cl)c3)cc12	-36*	40µM*	5%[87.6 µM]	4%[87.6 µM]	?
Oc1ccc(NCc2ccc(OCc3ccccc3Cl)cc2)cc1	-28*	?	-1%	?	?
Cc1[nH]c(/C=C2\C(=O)Nc3ccccc32)c(C)c1CCC(=O)O	.	.	.	.	9%
Brc1ccc2[nH]c3c(c2c1)CCCC3	.	i	.	.	.
COc1ccc(CCC(=O)NCc2ccc3c(c2)CCN3C(=O)c2ccc(Cl)cc2)cc1	-28*	i	1%	?	9%
COc1cccc(-c2nc(-c3ccc(F)cc3)cs2)c1	.	i	.	.	.
COc1cccc(NC(=O)C2(C)CCc3cnc(NCc4ccccc4)nc32)c1 (centres undefined)	24	i	-10%[87.6 µM]	-19%[87.6 µM]	.
Cc1ccc(S(=O)(=O)c2cnc(SCC(=O)Nc3ccc4c(c3)OCCO4)[nH]c2=O)cc1C	-25*	i	8%	12%	?
Cn1cnnc1SCC(=O)Nc1cc(C(=O)O)cc(C(=O)O)c1	-30*	i	?	4%	-3%
NC(=O)CCn1cc(CN(CCO)Cc2ccccc2F)c2ccccc21	4	i	3%	20%	.
O=C(NCC1CC1)c1cc2n(n1)CC(c1ccc3c(c1)OCO3)OC2 (centres undefined)	11	i	1%	-4%	.
CC(=O)NC1(C)CCN(Cc2ccccc2-c2ccccc2Oc2ccccc2)C1 (centres undefined)	-4	?	?	?	.
O=S(=O)(c1ccc(Cl)cc1)c1nc(-c2cccs2)oc1N1CCCCC1	-27*	?	33%	7%	13%
COc1cccc(CNC(=O)Nc2cccc(-c3ccc(N4CCOCC4)nn3)c2)c1	-39*	i	?	-3%	?
CCCNC(=O)N1CC[C@@H](CC(=O)O)[C@@H](CC2=NCCc3cc(OC)ccc32)C1	18	?	-15%[87.6 µM]	3%[87.6 µM]	.
CCc1noc(C)c1C(=O)Nc1sc(Cc2ccccc2)cc1C(N)=O	.	i	.	.	.
O=C(NCC(F)(F)F)c1cc(-c2cc(Cl)cc(Cl)c2)c2cccn2n1	-11	.	-19%	0%	.
Cc1ccc2c(CNCCc3ccc(Cl)cc3)c(C(=O)O)n(Cc3ccc(F)cc3)c2c1	4	i	-8%	4%	.
CCN(CC)C(=O)c1c(NC(=O)c2ccccc2F)sc2c1CCC(C)C2 (centres undefined)	.	i	.	.	.
COc1ccccc1-c1cccc(CN2CCCC(C(=O)NCCc3ccc(F)cc3)C2)c1 (centres undefined)	0	.	?	-20%	.
COc1cccc(CNC(=O)Nc2cc(C(=O)NCc3cccc(F)c3)ccc2N2CCCC2)c1	-26*	?	7%	?	2%
COc1ccc(-c2cc(C(=O)NCC3CC3)c3cnn(C)c3n2)cc1	8	.	5%[87.6 µM]	-17%[87.6 µM]	.
COc1cccc(C(=O)N2CCC(NS(=O)(=O)c3cccs3)CC2)c1	.	i	.	.	.
NC(=O)Cc1c[nH]c2ncc(-c3cccc(CO)c3)cc12	-27*	32µM*	-4%[87.6 µM]	3%[87.6 µM]	?
COc1ccc(OCC(O)CN2CCC(=O)N(Cc3ccccc3)Cc3cc4c(cc32)OCO4)cc1 (centres undefined)	12	.	.	.	.
Cn1c(=O)n(C)c2cc(N3CCOCC3)c(NS(=O)(=O)c3ccc(Cl)cc3)cc21	-13	i	54%	3%	.

Compound activity as filed in PubChem.
